From PubChem BioAssay (NCI)
Compounds without any hit were thinned out: in the full panel of roughly 79,000, 15% have a hit. Values without a mark were called inactive. Active and inactive are the calls of the source. Rule as the data show it: active = growth inhibition above about 70%; inactive = the rest.

Columns and labels:
[1] = NCI Yeast Anticancer Drug Screen. Data for the rad50 strain (AID 155);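 also: 0% = growth of vehicle-only cultures of the same strain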; settings: S. cerevisiae rad50 strain growth inhibition; at 50.0 µM; hits give high values
Summary of the method: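 Compounds were tested on a yeast strain with an engineered DNA damage repair alteration; the reported value is growth inhibition normalised to vehicle treatment.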

[2] = NCI Yeast Anticancer Drug Screen. Data for the mec2-1 strain (AID 157); settings: S. cerevisiae mec2-1 strain, at 50.0 µM, hits give high values
Summary of the method: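 Growth inhibition is read against vehicle-treated controls after compound exposure of the mec2-1 yeast strain, which is defective in DNA damage repair or cell cycle control.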

[3] = NCI Yeast Anticancer Drug Screen. Data for the sgs1 mgt1 strain (AID 161);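 also: 0% = growth of cultures given vehicle only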; settings: S. cerevisiae sgs1 mgt1 strain, at 50.0 µM, hits give high values
Summary of the method: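 Percent growth inhibition was derived by comparing compound-exposed mutant yeast with vehicle-exposed cultures. The strain carries alterations in DNA damage repair.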

[4] = NCI Yeast Anticancer Drug Screen. Data for the cln2 rad14 strain (AID 165);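 also: 0% = growth equal to vehicle treated cultures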; settings: S. cerevisiae cln2 rad14 strain, at 50.0 µM, hits give high values
Summary of the method: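 Growth inhibition, relative to vehicle-treated controls, is the read-out. The test organism is a yeast strain with defined genetic alterations, cln2 rad14.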

[5] = NCI Yeast Anticancer Drug Screen. Data for the bub3 strain (AID 167); settings: S. cerevisiae bub3 mutant strain, at 50.0 µM, hits give high values
Summary of the method: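 Growth of a checkpoint-deficient yeast mutant is measured after compound exposure. Values represent inhibition relative to vehicle.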

[6] = NCI Yeast Anticancer Drug Screen. Data for the mlh1 rad18 strain (AID 175); settings: S. cerevisiae mlh1 rad18 strain growth inhibition; at 50.0 µM; hits give high values
Summary of the method: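 Cells of a genetically altered yeast strain, deficient in DNA damage repair, were treated with compound. Their growth was then compared with that of vehicle-treated cultures to give inhibition.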

| SMILES | growth inhibition [1] | growth inhibition [2] | growth inhibition [3] | growth inhibition [4] | growth inhibition [5] | growth inhibition [6] |
| --- | --- | --- | --- | --- | --- | --- |
| CN(C)CC1CCC/C(=C\c2ccccc2)C1=O (configuration not stated) | 37.1% | 41.8% | 47.8% | 32.5% | 38.5% | 16.7% |
| CNC(=O)c1ccc(C(C)C)cc1 | 0.3% | -1.95% | -5.3% | -10.7% | 4.2% | 0.65% |
| Nc1ccc(OCC(O)N2C(=O)c3ccccc3C2=O)cc1 (configuration not stated) | -46.2% | -39.5% | -32.9% | 14.4% | 29.9% | -17.9% |
| C/C(CC(=O)Nc1ccc(Cl)cc1)=N\NC(=O)C[n+]1ccccc1 | 1.35% | -17.6% | 11.2% | 16.6% | -12.5% | -8.6% |
| O=C=Nc1ccccc1[N+](=O)[O-] | -4.25% | -28% | -15.8% | -65.5% | -0.55% | -9.2% |
| Cn1c(Nc2ccccc2)c([N+](=O)[O-])c(=O)n(C)c1=O | -11.8% | -7.35% | -5% | -18.2% | -2.15% | -27.6% |
| CC(C)(C)c1cc(-c2cc(C(C)(C)C)n(-c3ccccc3)n2)nn1-c1ccccc1 | -22.6% | -26.9% | -17.3% | 16% | -31.4% | -27.2% |
| COC1(OC)CCCc2c1no[n+]2[O-] | -43.4% | -11.3% | -50.2% | -16.7% | 16.5% | -21.2% |
| c1ccc(CCN=C2c3ccccc3-n3cccc32)nc1 | 33.5% | 0.95% | -6.75% | -28.1% | 10.6% | 16.4% |
| COCCCNC(=O)CC(=O)NCCCOC | 13.4% | -2.3% | 24.8% | 6.55% | 5% | 29.4% |
| COc1ccc2c(c1OC(C)=O)C1=CC(OC(C)=O)=CCC13CCN(C)C3C2 (configuration not stated) | 2.75% | -0.15% | -10.8% | -4.7% | -6.4% | -0.15% |
| Cc1n(C)c(C(O)c2ccccc2)c(Br)[n+]1C (configuration not stated) | 9.3% | 1.4% | 8.25% | -12.1% | 77.7% (active) | 12.6% |
| O=C(OCCCl)Oc1c(Cl)cc([N+](=O)[O-])cc1[N+](=O)[O-] | 99.6% (active) | 99.8% (active) | 99.7% (active) | 99% (active) | 99.2% (active) | 99.5% (active) |
| O=C(c1ccccc1)c1cnc2ccccn12 | -2.35% | -2.35% | -3.15% | -15.9% | 5.8% | -8.05% |
| CCCCc1c2c(nc3c1CCCC3O)CCCC2 (configuration not stated) | -40.4% | -63% | -13.9% | 13.2% | -8.1% | -23.9% |
| NC(CSc1nc2ccccn2c1[N+](=O)[O-])C(=O)O (configuration not stated) | -26.1% | -40.8% | -30.1% | 5.25% | 8.25% | -18% |
| [C-]#[N+]C1(c2ccccc2)C2CC3CC(C2)CC1C3 (configuration not stated) | -1.7% | -7.05% | -4.35% | -16.9% | -4.25% | 9.35% |
| CCC1=CCC(P(=O)(c2ccccc2)c2ccccc2)CC1C (configuration not stated) | -28.8% | -16.4% | -0.15% | 12.6% | 0.15% | -19.8% |
| Cc1ccc(NC(=O)OCCOc2c(C(C)C)cccc2C(C)C)c([N+](=O)[O-])c1 | -0.8% | -3.3% | 8.55% | -41.9% | -7.7% | 18.4% |
| CCOC/N=C(/N)NC#N | 25.6% | 2.35% | 10.8% | 13.1% | -3.4% | 33.1% |
| CCCC1OCC=CCO1 | 3.75% | -23.6% | -21.1% | -1.45% | -33.5% | 20.4% |

| SMILES | growth inhibition [1] | growth inhibition [2] | growth inhibition [3] | growth inhibition [4] | growth inhibition [5] | growth inhibition [6] |
| --- | --- | --- | --- | --- | --- | --- |
| c1ccc(Cc2[nH]nc(-c3ccccc3)c2N=Nc2ccccc2)cc1 | 5.55% | -34.9% | 2.65% | -16.4% | 8.45% | -6.1% |
| CC(=O)c1cccc(N2COC(C)(C)c3nc4ccccc4n3C2)c1 | 5.9% | -9.85% | -20.1% | 12.8% | -19.9% | -0.05% |
| CCN(CC)c1cccc(C(=O)OCCNCC(C)C)c1 | -9.7% | 0.85% | 5.05% | -39.7% | 49.1% | 10.8% |
| COC1(OC)c2no[n+]([O-])c2C(OC)(OC)c2c1no[n+]2[O-] | -11.7% | -4.8% | -6.35% | 19.1% | 20.6% | -4.35% |
| CCCCC(ON=C(C)C)C(=O)OC (configuration not stated) | 19.3% | 31.6% | -10.2% | 12.1% | 1.25% | 24.4% |
| COC1OC(C(C)O)C2OC(C)(C)OC12 (configuration not stated) | 40.5% | 29.1% | 32.2% | 1.5% | 18.9% | 13.3% |
| O=C1c2ccccc2C(=C(c2ccccc2)c2ccccc2)c2ccccc21 | 29.1% | -19.5% | -10.3% | 10.6% | 5.35% | -4.75% |
| CCOC(=O)Cc1nnc2n(-c3ccccc3)c(=O)c3ccccc3n12 | -23.6% | -15.3% | -21.7% | 11.8% | -21.9% | -74.2% |
| O=C(CNc1ccccc1)c1ccc(O)c(C(=O)O)c1 (tested in a mixture with another compound) | -8.5% | -12.3% | -11.3% | -5.35% | -0.7% | 0.95% |
| CC(=O)NC(NC(C)=O)c1ccccc1 | -16.6% | -8.5% | -5.45% | -8.55% | -26.4% | -20.5% |
| Cc1ccc2c3nc4ccccc4c-3csc2c1 | 99.2% (active) | 99.4% (active) | 99.4% (active) | 99% (active) | 99.2% (active) | 99.3% (active) |
| O=C(c1ccccc1CO)N1CCCCC1 | 10.8% | 2.2% | -1.55% | -69% | -9.2% | -20.4% |
| CCC(CC)COC(=O)c1ccccc1C(=O)OCC(CC)CC | -18.9% | -33.3% | -0.35% | 3.6% | -2.75% | -16% |
| NS(=O)(=O)c1ccc(NC(=O)CCl)cc1 | 6.5% | -6.8% | -1.9% | 11.7% | 3.3% | -15.9% |
| CC(=O)Nc1ccc2cc(-c3ccc(Cl)cc3)c3nnnn3c2n1 | 14.3% | 4.85% | 25.8% | -53.1% | 0.9% | 17.8% |
| CC(=O)NC(C)c1ccc(N=NN2CCCC2)cc1 (configuration not stated) | 19.6% | -6% | 20% | 19.9% | 25.3% | -30.5% |
| N#CC(C#N)=CNc1ccccc1 | 5.4% | -8.95% | 7.5% | -20.9% | 9.7% | 4.6% |
| CC1OC(c2ccccc2)=CC(OCc2ccccc2)[C@H]1OCc1ccccc1 (some centres not stated) | -18.9% | -23.6% | -19% | -50.8% | -33% | 2.95% |
| COc1ccc(-c2oc3ccccc3c(=O)c2O)cc1OC | 2.3% | 9.9% | 16.2% | -10.8% | 21.4% | -11.1% |
| COC(=O)C1(OC)C(=O)NC2=C1C(=O)c1ccccc1C2=O (configuration not stated) | -12.1% | -13% | -4.1% | -18.8% | 9.3% | 4.8% |
| CCCN(CCCCC(NC(C)=O)C(=O)NCc1ccccc1)C(=O)NC (configuration not stated) | -26.9% | -27.8% | -13.1% | 17.9% | -18.9% | -14.5% |
